KB-3-1 tox = KB-3-1 parental cell cytotoxicity; 400,000 tested, 1.4% active; AID 1347075; KB-3-1 viability, CellTiter-Glo ATP luminescence, 72 h; Potency, µM (titrated, usually from 46.1 µM), most hits filed as cytotoxic; note: % is set by controls: 0 for no effect and ±100 for the full control effect; nearly all actives have a fitted effect of over 60% in size
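Parental KB-3-1 adenocarcinoma cells in phenol-red-free DMEM with 10% FBS were pin-treated with compounds at several concentrations, incubated 72 h at 37 °C, and viability read by CellTiter-Glo luminescence; concentration-effect curves were fitted after normalization.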
HT1080 IDH1KD tx = toxicity to HT-1080 IDH1 knockdown cells (counter line); HT-1080 IDH1 knockdown viability, ATP luminescence, 48 h; Potency, µM (highest dose often 46.1 µM), for inactives: at the highest dose activity, negative = toxicity, usual class: cytotoxic; 360,000 tested, 2% active;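 note: 0% = DMSO wells and -100% = cell-free medium wells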
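CellTiter-Glo luminescence after 48 h compound exposure at 37 degrees C of IDH1-knockdown HT-1080 cells in 5% FBS RPMI. %Activity scaled between DMSO wells and cell-free media wells, with curves fitted and assigned curve classes.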
HT1080NT lethal = kills 2HG-producing HT-1080-NT fibrosarcoma cells. HT-1080-NT fibrosarcoma viability, CellTiter-Glo ATP luminescence, 48 h. Potency, µM (doses to about 46.1 µM), for the others: at the top dose activity, negative = less viability, actives largely listed as cytotoxic. 360,000 tested, 1.6% active;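 note: NT is the 2HG producing partner of a matched IDH1 knockdown line; 0% = DMSO-treated cells and -100% = media-only wells without cells; nearly all actives have a fitted effect of over 55% in size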
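750 cells/well, RPMI + 5% FBS; 2 h settle, compound pin-transfer, 48 h at 37 degrees C. CellTiter-Glo 10 min RT, luminescence. Normalized to DMSO and media-only wells.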
MCF10A rerep = DNA re-replication induction in MCF 10a cells; MCF 10A DNA re-replication, Hoechst nuclear intensity, 48 h; Potency, µM (titrated, usually from 46.1 µM), without a hit: top-dose activity, positive = re-replication, most hits filed as activators; 350,000 tested, 2.9% active; note: % of control where 0% means no effect; nearly all actives have a fitted effect of over 50% in size
KB-V1 cytotox = kills drug-selected multidrug resistant KB-V1 cells; KB-V1 MDR cells viability, CellTiter-Glo, 72 h; Potency, µM (titrated, usually from 46.1 µM), most hits filed as cytotoxic; 400,000 tested, 3.4% active; AID 1347076; note: % is set by controls: 0 for no effect and ±100 for the full control effect; nearly all actives have a fitted effect of over 60% in size
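In this primary screen, KB-V1 cells overexpressing P-gp are incubated with library compounds (lowest to highest concentration) for 72 h at 37 degrees C before a luminescent ATP viability read.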
SW480 rereplic = DNA re-replication induction in SW480 cells; Potency, µM (series often up to 46.1 µM), inactives show at the highest dose re-replication activation, usual class: activators; AID 624297; SW480 DNA re-replication, Hoechst DNA content imaging, 48 h; 340,000 tested, 1.8% active; note: % of control where 0% means no effect; nearly all actives have a fitted effect of over 55% in size
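Quantitative HTS format with DMSO vehicle controls; 48 hr drug incubation at 37 C, then 40 min Hoechst staining and scanning imager measurement at 405 nm excitation.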
* = called active by the depositor; i = inactive; u = inconclusive; x = no result shown; [ ] = dose if it differs, or a comment. In the library only some 8% were active in any assay of this set; here they are far more common. Calls come from the whole dose curve; as a rule, active = well fitted curve in the direction sought with a large enough effect; inconclusive = small, poorly fitted or top-dose-only effect, or another doubt; inactive = no such curve, though single readings can be large; an effect the other way counts as inactive or inconclusive. Potency is the fitted concentration of half-maximal effect.

SMILES	KB-3-1 tox	HT1080 IDH1KD tx	HT1080NT lethal	MCF10A rerep	KB-V1 cytotox	SW480 rereplic
COc1cccc(OC)c1C(=O)Nc1cccc(S(=O)(=O)Nc2ccccc2Cl)c1	i	1%	0%	11%	i	-1%
Cc1c2n(c3ccccc13)CC/C2=N\O	u	-29%	-19%	1%	5.2µM*	1%
Cc1cc(/C=C2\SC(=S)N(Cc3ccco3)C2=O)c(C)n1-c1cccnc1	i	-4%	-1%	27%	u	1%
O=C(COC(=O)Cn1cnc2ccccc21)Nc1ccccc1C(F)(F)F	i	1%	-4%	-7%	i	14%
COc1ccccc1CN(C)c1ccc(S(=O)(=O)N2CCN(C)CC2)cn1	i	3%	-1%	-2%	i	-7%
COc1cccc(-c2cc(C(=O)N3CCN(c4ncccn4)CC3)c3ccccc3n2)c1	i	-22%	-25%	15µM*	u	-31%
CS(=O)(=O)N(CC(=O)N1CCCCCC1)c1cccc([N+](=O)[O-])c1	i	10%	6%	1%	i	-3%
COc1cccc(NC(=O)CNC(=O)c2ccc(C)o2)c1	i	18%	22%	-3%	i	3%
O=C/C=C/c1c(-c2ccccc2)cc2oc3ccccc3cc1-2	u	21µM*	-29%	8.2µM*	u	u
COC(=O)c1ccccc1NC(=O)CSc1nc(C)cc(C)n1	i	1%	-11%	6%	i	-7%
N#CC1=C2SCC(O)(c3ccccc3)N2C(=O)CC1c1ccccc1 (stereo unspecified)	1.3µM*	u	1.3µM*	5.8µM*	1.8µM*	12µM*
O=C(CCCn1c(SCc2cccc([N+](=O)[O-])c2)nc2ccccc2c1=O)NCC1CCCO1 (stereo unspecified)	i	u	u	5%	i	u
CCOC(=O)CS(=O)(=O)c1nc(-c2ccccc2)cc(C(F)(F)F)n1	13µM*	6.5µM*	9.2µM*	u	u	2.6µM*
CN(C)S(=O)(=O)c1ccc(NC(=O)C2CCCN(C(=O)c3ccc(Cl)cc3)C2)cc1 (stereo unspecified)	i	-2%	-3%	10%	i	4%
COc1cn(-c2ccccc2)nc1C(=O)Nc1ccc(C)cc1	i	-8%	-16%	14%	i	u
COc1cccc(CNc2cccc(C(F)(F)F)c2)c1O	21µM*	-16%	-20%	-1%	i	-18%
O=C(/C=C\c1ccco1)Nc1ccc(N2CCN(C(=O)c3ccccc3)CC2)cc1	i	-1%	-1%	u	23µM*	7%
O=C(N/N=C/c1c[nH]c2ccccc12)c1ccc2c(c1)OCCO2	i	21µM*	u	16µM*	u	u
Cc1ccc(S(=O)(=O)NCCn2nc(C)cc2C)cc1	u	4%	2%	-21%	i	-11%
Cc1ccc(NC2CCCN(C(=O)C3CCCC3)C2)cc1C (stereo unspecified)	i	3%	-1%	-10%	u	15%
Cc1ccc2oc(-c3cccc(NC(=S)NC(=O)c4cccs4)c3)nc2c1	i	15%	13%	2%	i	-5%
Cc1c(NC(=O)c2ccccc2NC(=O)COc2ccccc2)cccc1C(=O)O	i	-4%	-5%	-31%	i	-10%
O=C1c2cc([N+](=O)[O-])cc3cc([N+](=O)[O-])cc(c23)C(=O)N1c1ccccn1	i	-15%	-3%	u	i	21µM*
O=S(=O)(CCSc1ccccn1)c1nc2ccccc2s1	i	7.9µM*	20µM*	u	i	u
CN(C)c1ccc(/C=C/c2ccc3ccccc3[n+]2[O-])cc1	i	x	x	x	u	x
SMILES	KB-3-1 tox	HT1080 IDH1KD tx	HT1080NT lethal	MCF10A rerep	KB-V1 cytotox	SW480 rereplic
Nc1c2c(nc3sc4c(c13)CCCC4)-c1ccccc1CC2	u	18µM*	u	u	u	-6%
O=C1C=CC(=O)N1c1ccc(O)cc1	i	-7%	-2%	10µM*	u	21µM*
CCC1=NN(C(=O)COc2ccccc2)C(O)(c2ccc(Br)cc2)C1 (stereo unspecified)	i	-7%	-20%	u	i	1%
COc1cc(-c2ncc3ccccn23)cc(OC)c1OC	i	1%	3%	u	15µM*	-10%
Cc1ccc(NC(=O)Cn2cccc2)cc1Cl	i	-16%	-7%	-7%	18µM*	-3%
CCOc1ccc2cc(C#N)c(SCC(=O)N3CCC(C)CC3)nc2c1	i	1%	-3%	u	2.6µM*	0%
O=C1N/C(=N/N=C/c2ccccc2O)SC1Cc1ccc(F)cc1 (stereo unspecified)	u	23µM*	u	28%	u	u
O=c1[nH]cnc2c1ncn2C1OC(CO)C(O)C1O (stereo unspecified)	i	3%	0%	4%	i	-7%
CC(=O)Nc1ccc2c(c1)C(=O)N(C1CCCCC1)C2=O	i	0%	-2%	-9%	i	-2%
CCOC(=O)[C@]12CCCC=C1N(CCc1ccc(OC)c(OC)c1)C(=O)[C@H](CC(=O)NCC13CC4CC(CC(C4)C1)C3)C2	u	u	-21%	x	u	x
O=S(=O)(Nc1ccc2c(c1)nc1n2CCN(Cc2ccccc2)C1)c1ccc(F)cc1	u	-1%	-1%	5%	i	4%
Nc1c(C(=O)N/N=C/c2cccnc2)oc2nc(-c3ccccc3)cc(-c3ccco3)c12	i	-25%	-5%	18µM*	i	u
CC1CCc2c(sc(Nc3nc4c(F)cccc4s3)c2C(N)=O)C1 (stereo unspecified)	i	u	u	7.3µM*	i	u
O=C(CC1C(=O)CCCC1=O)c1ccccc1	i	u	u	15µM*	i	u

Source: PubChem (National Center for Advancing Translational Sciences (NCATS))
